In the library only some 14% were active in any assay of this set; here they are far more common.
Sm TGR block: S. mansoni TGR enzyme inhibition | actives 3% (n = 360,000) | Potency, µM (highest dose often 114 µM), usual class: inhibitors | purified TGR, DTNB reduction, TNB absorbance 405 nm | Q962Y6; also: nearly all actives have a fitted effect of over 60% in size
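Kinetic colorimetric format: TGR-catalysed, NADPH-driven DTNB reduction monitored via TNB absorbance. Enzyme dispensed at 20 nM; compound exposure 15 min at room temperature before reaction start.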
Pf growth 96h: inhibits malaria parasite growth, 96 h; P. falciparum luciferase reporter growth, 96 h; Potency, µM (series often up to 28.7 µM), actives largely listed as inhibitors; actives 6.9% (n = 320,000)
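Parasite growth measured via integrated firefly luciferase reporter in P. falciparum. Infected erythrocytes at 2% hematocrit, 0.05% parasitemia final were treated 96 hours at 37 C under 5% CO2, and luminescence was read.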
Pf growth 48h: P. falciparum growth inhibition at 48 hours (one generation) | actives 5.9% (n = 310,000) | AID 504832 | Potency, µM (titrated, usually from 28.7 µM), hits mostly inhibitors | P. falciparum luciferase growth in erythrocytes, 48 h
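Erythrocytes infected with P. falciparum carrying an integrated firefly luciferase reporter (2% hematocrit, 0.1% parasitemia final) were exposed to compounds in RPMI 1640 with 0.5% Albumax at 37 C, 5% CO2. Growth inhibition was scored as reduced luminescence.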
HCMV inh: inhibitors of human cytomegalovirus; HFF cells, HCMV-luciferase reporter, 72 h; hits give low values; activity change, negative = inhibition, % at 57.5 µM; actives 4.5% (n = 410,000); AID 1259415; in the data active = activity change below about -60%; inconclusive = no clear call, values can overlap the other calls; inactive = above about -39%
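Steps: HFFs plated, 16 h 37C; compounds added; HCMV-luciferase added to MOI 1 PFU/cell; 72 h 37C; OneGlo reagent, 5 min room temperature; luminescence read, normalized to controls.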
FBPA Giardia inh: blocks Giardia fructose-bisphosphate aldolase activity | Potency, µM (doses to about 59.6 µM), most hits filed as inhibitors | actives 0.71% (n = 290,000) | AID 2451 | purified Giardia FBPA | A8B2U2; also: nearly all actives have a fitted effect of over 55% in size
Target sequence (A8B2U2 whole entry, looked up): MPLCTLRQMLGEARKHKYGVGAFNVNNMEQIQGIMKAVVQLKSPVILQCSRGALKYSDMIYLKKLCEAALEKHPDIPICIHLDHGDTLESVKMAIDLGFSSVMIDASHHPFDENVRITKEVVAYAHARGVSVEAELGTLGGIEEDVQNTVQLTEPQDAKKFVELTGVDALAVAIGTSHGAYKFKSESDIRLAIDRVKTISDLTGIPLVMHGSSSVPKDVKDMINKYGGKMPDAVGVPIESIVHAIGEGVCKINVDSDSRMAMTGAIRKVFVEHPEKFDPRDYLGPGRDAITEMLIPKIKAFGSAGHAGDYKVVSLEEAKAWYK
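Giardia FBPA (40 nM reagent) was preincubated 10 min at RT with compound (up to 57.5 uM final), then substrate plus GAPDH/TPI/NAD/arsenate coupling system with diaphorase/resazurin was added; resorufin fluorescence (525/598 nm) was read after 20 min.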
Each line names hits and unclear results; the compound was inactive in the other large screens. Unless noted, calls follow the shape of the dose curve; as a rule, active = well fitted curve in the direction sought with a large enough effect; inconclusive = small, poorly fitted or top-dose-only effect, or another doubt; inactive = no such curve, though single readings can be large; an effect the other way counts as inactive or inconclusive.

Fc1ccc(C2=CSC3=NCCN23)cc1	none (no result: Sm TGR block)
COc1ccc(S(=O)(=O)N2CCOCC2)cc1NC(=O)COc1ccc2c(C)cc(=O)oc2c1	none (no result: Sm TGR block, Pf growth 96h, Pf growth 48h, FBPA Giardia inh)
CCCCCNC(=O)c1ccc2c(=O)n(CCCN3CCCC3=O)c(=S)[nH]c2c1	Pf growth 96h 10.4µM, Pf growth 48h 5.86µM, FBPA Giardia inh inconclusive
COc1ccc(N(C(=O)c2snc(C(N)=O)c2N)C(C(=O)NC2CCCC2)c2ccco2)cc1 (stereo not given)	Pf growth 48h inconclusive (no result: FBPA Giardia inh)
CS/C(=C\[N+](=O)[O-])Nc1ccc(Cl)cc1	Sm TGR block 0.1µM, Pf growth 96h inconclusive (no result: Pf growth 48h)
COCCn1c(C)cc(O)c(C(c2ccc(F)cc2)N2CCN(c3ccccc3)CC2)c1=O (stereo not given)	Sm TGR block 3.2µM (no result: Pf growth 96h, Pf growth 48h, FBPA Giardia inh)
O=C(NCCCN1CCCCC1)c1ccc(CS(=O)c2ccc(Cl)cc2)o1 (stereo not given)	Pf growth 96h inconclusive (no result: FBPA Giardia inh)
CCc1ccc(CN(C)C(=O)c2cc(S(=O)(=O)N3CCOCC3)ccc2N2CCCC2)cc1	Pf growth 96h inconclusive, Pf growth 48h 12µM (no result: FBPA Giardia inh)
Cc1cc(N2CCCCC2)nc(SCc2ccc(C#N)cc2)n1	Pf growth 48h 14.7µM (no result: Pf growth 96h)
CCCCCCCCCCCCCCCCC(C(=O)O)C(O)(CC(=O)O)C(=O)O (stereo not given)	none (no result: Sm TGR block, HCMV inh, FBPA Giardia inh)
CC(=O)NC(c1cccc(F)c1)c1nc(/C=C/c2ccccc2)cs1 (stereo not given)	none (no result: Sm TGR block, Pf growth 96h, Pf growth 48h, FBPA Giardia inh)
COc1ccc(C2/C(=C(\O)c3ccc4c(c3)OCCO4)C(=O)C(=O)N2c2nc(C)c(C(C)=O)s2)cc1 (stereo not given)	Pf growth 96h inconclusive
CSc1ncccc1C(=O)Nc1ccc(S(=O)(=O)N2CCCC2)cc1	Pf growth 96h inconclusive, Pf growth 48h inconclusive (no result: FBPA Giardia inh)
COc1ccc(/C=N/N=C/c2ccc(OC)c(OC)c2)cc1OC	Pf growth 48h 3.7µM
COc1ccc(N2CCN(C(=O)CCc3c(C)nc4cc(-c5cccc(F)c5)nn4c3C)CC2)cc1	none (no result: Pf growth 96h, Pf growth 48h, FBPA Giardia inh)
Cc1ccc(-n2ccnc2SCC(=O)N(CC(C)C)C2CCS(=O)(=O)C2)c(C)c1 (stereo not given)	Pf growth 96h 4.1µM, Pf growth 48h inconclusive
Cc1ccc(NC(=O)CCc2ccccc2)cc1C	none (no result: Sm TGR block, Pf growth 96h, Pf growth 48h, FBPA Giardia inh)
CC(=O)Nc1ccc(OCC(O)Cn2cnc3ccccc32)cc1 (stereo not given)	Pf growth 96h 7.4µM
CCN(Cc1ccccc1)C(=O)c1cc(-c2ccc(OC)c(OC)c2)nc2ccccc12	none (no result: FBPA Giardia inh)
Cc1cccc(N2CCN(C(=O)CCCn3c(=O)c4cccn4c4cccnc43)CC2)c1C	Pf growth 96h 12µM, Pf growth 48h inconclusive
CCC(=O)NC(c1cccc([N+](=O)[O-])c1)c1c(OC(C)=O)ccc2ccccc12 (stereo not given)	Pf growth 48h 13µM
C[C@@H](NC(=O)c1[nH]cnc1C(=O)Nc1ccc(Cl)cc1)c1ccccc1	Pf growth 96h inconclusive, Pf growth 48h inconclusive, HCMV inh -70 (no result: FBPA Giardia inh)
CCCN(CCC)CC(O)Cn1cc(/C=C/C(=O)c2cccs2)c2ccccc21 (stereo not given)	Pf growth 48h 7.38µM
Cc1cc2c(cc(C(=O)O)n2C)s1	none (no result: Pf growth 48h)
CCNC(=S)N/N=C/c1cccs1	Sm TGR block inconclusive, Pf growth 96h 4.7µM (no result: Pf growth 48h)
O=C(C1=C[C@@H](c2ccc3c(c2)OCO3)C[C@@H](OCCCCO)O1)N1CCN(Cc2ccc3c(c2)OCO3)CC1	Pf growth 96h 10µM, Pf growth 48h inconclusive
CCOCCCN(C(=O)c1snc(C(N)=O)c1N)C(C(=O)NCCC(C)C)c1ccc(Cl)cc1 (stereo not given)	Pf growth 48h inconclusive
COc1ccc(NS(=O)(=O)c2cc(NC(=O)C3=NN(c4ccccc4)C(=O)CC3)ccc2C)cc1	none (no result: Sm TGR block, Pf growth 96h, Pf growth 48h, FBPA Giardia inh)
COc1ccc(NC(=O)C#Cc2ccccc2)cc1	Pf growth 96h inconclusive, HCMV inh inconclusive
Cc1ccc(S(=O)(=O)Nc2cccc3cccnc23)c([N+](=O)[O-])c1	Pf growth 48h 2.62µM, HCMV inh -98.1
O=C(CCC(=O)c1cccs1)NCc1ccccc1Cl	none (no result: Sm TGR block, Pf growth 96h, Pf growth 48h, FBPA Giardia inh)
CCCCOc1ccc(Cc2c(O)nc(SC)[nH]c2=O)cc1	none
Cc1ccc(C)c(OCC(=O)Nc2ccc(S(=O)(=O)Nc3onc(C)c3C)cc2)c1C	none (no result: Pf growth 96h, Pf growth 48h, FBPA Giardia inh)
COc1cc(/C=N/Nc2ccc(F)cc2F)cc(OC)c1O	Sm TGR block 25µM, Pf growth 96h inconclusive, FBPA Giardia inh inconclusive
CS(=O)(=O)N(CC(=O)Nc1cccc([N+](=O)[O-])c1)c1ccccc1	none (no result: Sm TGR block)
COC(=O)c1ccccc1NC(=O)c1sc(N)nc1C	HCMV inh -101.3
COc1ccc(C)cc1N(C)C(=O)Cc1c(C(=O)O)n(C)c2ccccc12	none

Screening data (PubChem)
